NPC1 prom act: NPC1 promoter activation. Huh7 NPC1 promoter luciferase reporter, 24 h. Potency, µM (highest dose often 9.22 µM), for inactives: at the top dose activation, hits mostly activators. 2.4% of 320,000 active; note: % of control where 0% means no effect; nearly all actives have a fitted effect of over 60% in size
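Luciferase expression driven by the NPC1 promoter was measured in stably transfected Huh7 cells after a 24 h compound incubation, using a luciferase reagent and a luminescence read.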
ELG1 genotoxic: genotoxicity induction in ELG1-luciferase HEK293T cells | 1.3% of 330,000 active | HEK293T ELG1-luciferase reporter, luminescence, 16 h | Potency, µM (titrated, usually from 46 µM), inactives show at the highest dose activity change, positive = activation, actives largely listed as activators; note: % of control where 0% means no effect; nearly all actives have a fitted effect of over 60% in size
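HEK293T cells expressing luciferase-tagged ELG1 were exposed to compound or DMSO vehicle for 16 hr at 37 °C and 5% CO2. Luciferase activity was then measured with ONE-Glo after 30 min at room temperature.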
KinaseGlo FLuc: blocks Kinase-Glo luciferase, a counter-screen artifact; Kinase-Glo luciferase, ATP luminescence, 8 min; Potency, µM (doses to about 38.3 µM), for inactives: at the top dose activity change, negative = inhibition, hits mostly inhibitors; 0.28% of 200,000 active; AID 1379; note: % is set by controls: 0 for no effect and ±100 for the full control effect; nearly all actives have a fitted effect of over 60% in size
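Compound is pinned into ATP-containing buffer (10 uM ATP, imidazole pH 7.2, 7 mM MgCl2). Kinase-Glo luciferase reagent is then added. Light output is recorded following an 8-min room-temperature incubation.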
Rab9 prom act: Rab9 promoter activation; Huh7 Rab9 promoter-luciferase reporter, luminescence, 24 h; Potency, µM (series often up to 9.22 µM), for inactives: at the highest dose activation, negative = inhibition, hits mostly activators; 2.8% of 320,000 active; AID 485297; note: % of control where 0% means no effect; nearly all actives have a fitted effect of over 60% in size
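Huh7 cells stably carrying Rab9 promoter–luciferase reporter, plated 1500 cells/well, compound added after 2 h and incubated 24 h at 37 °C; luciferase luminescence then read after 10 min with detection reagent.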
FLuc counter: firefly luciferase modulation, counter-screen for miR-21 project | Potency, µM (series often up to 57.5 µM), inactives show at the highest dose activity change, negative = inhibition, most hits filed as inhibitors | purified FLuc, Km substrates, luminescence inhibition | P08659 | 6.9% of 360,000 active | AID 588342;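 note: plate controls were vehicle for no effect and reference inhibitor for full effect; nearly all actives have a fitted effect of over 55% in size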
Target sequence (P08659 whole entry, looked up): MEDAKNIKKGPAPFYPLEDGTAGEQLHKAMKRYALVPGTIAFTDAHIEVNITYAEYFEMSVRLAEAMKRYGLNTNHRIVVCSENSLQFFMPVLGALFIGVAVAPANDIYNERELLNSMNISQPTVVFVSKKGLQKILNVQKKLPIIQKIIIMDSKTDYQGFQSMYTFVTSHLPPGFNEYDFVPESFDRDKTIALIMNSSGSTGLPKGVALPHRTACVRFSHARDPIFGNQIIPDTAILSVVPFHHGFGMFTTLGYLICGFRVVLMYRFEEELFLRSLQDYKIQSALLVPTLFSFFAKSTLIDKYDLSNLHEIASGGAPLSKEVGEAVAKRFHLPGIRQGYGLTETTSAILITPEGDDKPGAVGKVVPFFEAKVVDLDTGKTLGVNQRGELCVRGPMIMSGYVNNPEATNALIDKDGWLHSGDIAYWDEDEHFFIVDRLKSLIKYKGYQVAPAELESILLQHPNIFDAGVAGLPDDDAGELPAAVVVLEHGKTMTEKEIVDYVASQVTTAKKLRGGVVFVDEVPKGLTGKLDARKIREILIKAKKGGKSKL
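Purified P. pyralis luciferase (10nM final) with 10uM D-luciferin and 10uM ATP (Km levels) in 50mM Tris acetate pH 7.5, 10mM Mg acetate, 0.01% Tween-20, 0.05% BSA; qHTS 6-point titration, ~60 µM downward; luminescence read.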
SMN2 splice enh: enhancers of SMN2 splice variant expression; HEK293 SMN2-luciferase splicing reporter, luminescence, 30-36 h; Potency, µM (series often up to 46.1 µM), for inactives: top-dose activity change, positive = activation, usual class: activators; 2.8% of 210,000 active; AID 1458; note: % of control where 0% means no effect; nearly all actives have a fitted effect of over 55% in size
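HEK293 cells carry an SMN2 […]–luciferase reporter in which exon 7 inclusion puts luciferase in frame. Cells were plated 10-12 h before compound addition, then incubated 30-36 h at 37C. ONE-Glo luminescence was read; sodium butyrate at 4.5 mM final served as control.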
* hit, by the source's call; ? = inconclusive; · = no result given; ! = not confirmed by another sample; [ ] = remark or other dose. This is a sample that favours compounds with a hit; in the whole collection about 7.3% have one here. Calls come from the whole dose curve; as a rule, active = well fitted curve in the direction sought with a large enough effect; inconclusive = small, poorly fitted or top-dose-only effect, or another doubt; inactive = no such curve, though single readings can be large; an effect the other way counts as inactive or inconclusive. Potency is the fitted concentration of half-maximal effect.

SMILES | NPC1 prom act | ELG1 genotoxic | KinaseGlo FLuc | Rab9 prom act | FLuc counter | SMN2 splice enh
Cc1nc(NC(=S)Nc2ccccc2)sc1C | ? | 15% | 5% | ? | 2.7µM* | 16µM*
CC1=CC2C(=O)c3cccc(O)c3C(=O)C2C(O)=C1 (stereo unspecified) | · | · | 2% | · | · | -4%
COC(=O)c1ccc(-c2noc(CN(Cc3ccncc3)CC3CCCO3)n2)cc1 (stereo unspecified) | -28% | -7% | -2% | -29% | 4% | ·
Cc1ccc(NC(=O)c2ccc3nc[nH]c3c2)cc1C | 2.8µM* | ? | -2% | 1.8µM* | 9.5µM* | 11µM*
Cc1nc2cc(-c3cccc(Cl)c3)nn2c(N2CCN(C(=O)c3ccco3)CC2)c1C | -2% | 0% | 14% | 3% | 17µM* | -5%
COc1ccc(C(=O)Nc2ccc(C(=O)Nc3cccnc3)cc2)cc1 | 1% | ? | · | 19% | -1% | ·
[O-]/[N+](=C/c1ccc(F)cc1)c1ccc(Cl)cc1 | ? | 16µM* | -4% | 18% | 4.8µM* | 11%
CCc1ccc(NC(=O)c2cnc3scc(C)n3c2=O)cc1 | ? | 18µM* | -3% | 4.5µM* | ? | 8.9µM*
Cc1cc(C)nc(SC/C=C/c2ccccc2)n1 | 11% | 11% | · | 12% | ? | ·
Cc1c(NC(=O)c2ccccc2NC(=O)c2ccccc2)cccc1C(=O)O | 0% | 2% | · | 4% | 17µM* | ·
COc1ccc2oc(C(=O)Nc3nc4ccccc4[nH]3)c(C)c2c1 | 0.35µM* | ? | · | 0.32µM* | 0.43µM* | ·
Cc1ccc(N2CCN(CCC(=O)O)CC2)cc1 | · | · | -4%[7.66 µM] | · | · | 3%[9.22 µM]
COc1cccc(Nc2nnc(-c3cc4ccc(O)cc4oc3=O)s2)c1 | · | · | · | · | -19% | ·
CCOCCCNC(=O)C1CCCN(Cc2nc(-c3ccc(CC)cc3)oc2C)C1 (stereo unspecified) | · | · | · | · | 4% | -33%
CCCOc1ccc(C(CC(=O)O)NC(=O)c2sc3ccccc3c2Cl)cc1 (stereo unspecified) | -1% | 2% | 4% | 20% | 15µM* | ·
CN(C)CCN(C)C(=O)c1ccc(-n2c(=O)c(=O)[nH]c3ccccc32)cc1 | · | · | -2% | · | · | ·
CCOc1ccc(CCNC(=O)c2ccc(CS(=O)Cc3ccccc3Cl)o2)cc1 (stereo unspecified) | 13% | -7% | · | 8% | 24µM* | ·
Oc1ccc(-c2cnc(-c3ccc(O)cc3)nc2)cc1 | 1.1µM* | 2.9µM* | · | ? | 1.1µM* | ·
c1cc(NNc2cccc(-c3nn[nH]n3)c2)cc(-c2nn[nH]n2)c1 | · | · | 1%[7.66 µM] | · | · | -7%[9.22 µM]
COc1cccc(Nc2sc(C(=O)c3ccc(F)cc3)c(N)c2C(=O)NCc2ccc(C)cc2)c1 | · | · | · | · | 2% | ·
CSc1nnc2[nH]c(=O)cc(C)n12 | · | · | · | · | 7% | ·
NC(=O)C(=O)N/N=C1\CCc2ccccc21 | 7% | ? | 0% | 21% | 11µM* | 13µM*
COc1cccc(N2CCN(C(=O)c3ccc4nc(N5CCC(C)CC5)sc4c3)CC2)c1 | ? | ? | · | ? | 9.5µM* | -25%
Cc1c(NC(=O)c2cccs2)cccc1C(=O)O | ? | 12% | 1% | ? | 15µM* | 10%
O=C(c1ccc(-c2cccc(Cl)c2Cl)o1)N1CCOCC1 | ? | ? | -7% | 1.3µM* | ? | 11µM*
SMILES | NPC1 prom act | ELG1 genotoxic | KinaseGlo FLuc | Rab9 prom act | FLuc counter | SMN2 splice enh
Cc1ccc(OCc2ccc(C(=O)O)o2)cc1C | ? | ? | · | ? | 11µM* | ·
COc1ccccc1OCC(=O)Nc1nc(C)c(C)s1 | 2.8µM* | ? | · | 4µM* | 8.5µM* | ·
Cc1ccc(N2CCN(CCc3nc4cc(NC(=O)c5ccco5)ccc4n3C)CC2)cc1 | -2% | -16% | 1% | 1% | -6% | -32%
Cc1ccc(NC(=O)C(=O)NCCc2sc(-c3ccc(Cl)cc3)nc2C)cc1C | · | · | · | · | -7% | ·
CC(=O)Nc1cccc(-c2nnc(-c3ccccc3)o2)c1 | 3.5µM* | 8.2µM* | 0% | 3.5µM* | 12µM* | 13µM*
O=c1/c(=C\c2ccc(F)cc2)sc2n1CCCN=2 | ? | ? | -12% | ? | 13µM* | ?
CCOC(=O)c1ccc(NC(=O)N2CCCCCC2)cc1 | 1.1µM* | 5.8µM* | · | 1.8µM* | 8.5µM* | ·
CCCCNc1nc(C)nc2c1nc(-c1ccccc1)n2C1CCN(Cc2ccccc2)C1 (stereo unspecified) | · | · | 1% | · | · | -11%
Cc1ccc(CSc2nc3cccnc3n2Cc2ccc(C(=O)NCc3cccs3)cc2)cc1 | · | · | · | · | 0.95µM* | ·
Cc1c(C(=O)N2CCCC2)oc2ccc(Br)cc12 | 5% | 25% | · | 3% | ? | ·
Cc1cc(C)c(/C=C/c2onc(C)c2S(=O)(=O)N2CCC(C(=O)N3CCN(c4ccccc4)CC3)CC2)c(C)c1 | · | · | · | · | 5% | ·
COC(=O)c1ccc(/C=C2\SC(=S)N(CCCC(=O)NCCCN3CCOCC3)C2=O)cc1 | -10% | -10% | · | -4% | ? | ·
CC(C)=CCCC1=CC[C@H](C(=O)O)[C@H](C(=O)O)C1 | · | · | 3% | · | · | 22%
Nc1cc(=O)nc(SCC(=O)Nc2ccc(F)cc2)n1-c1ccc(Cl)cc1 | · | · | · | · | -3% | 3%
Cc1ccc(S(=O)(=O)c2nc(S(C)(=O)=O)sc2N(C)Cc2ccccc2)cc1 | · | · | · | · | -3% | -23%
CCCc1cc(C(=O)NC2CCCC2)no1 | ? | 10µM* | -1% | ? | ? | 13µM*
O=C(O)c1cccc(-c2ccc(/C=c3/sc4nc5ccccc5n4c3=O)o2)c1 | 25% | 6% | · | 28% | 9.5µM* | ·
CCc1nn(Cc2cccc(F)c2)c(=O)c2cc3cc(C)ccc3n12 | · | · | · | · | -9% | -5%
C=CCNC(=O)C1CC(=O)N(c2ccc(OCC(=O)Nc3ccccc3)cc2)C1 (stereo unspecified) | 2.8µM* | ? | -5% | 3.5µM* | 12µM* | 13µM*
O=C(COc1cccc(NC(=O)c2ccccc2)c1)c1ccccc1 | -3% | 0% | 1% | -3% | 15µM* | ·
CCOc1ccccc1NC(=O)c1c(NC(=O)C(C)Oc2ccc(Cl)cc2)sc2c1CCCCC2 (stereo unspecified) | · | · | · | · | 3% | 10%
Cc1ccc(C(=O)O/N=C/c2ccc(N(C)C)cc2)cc1 | 1% | 13% | 1% | 20% | ? | ·
COc1ccc(OC)c(-c2csc(NC(=O)CSc3ccc(Br)cc3)n2)c1 | 0% | -2% | 2% | -3% | -2% | -13%
COc1ccc(N=Cc2c(O)ccc3ccccc23)cc1 | -2% | -10% | -3% | -3% | 13µM* | ·
CCCC(=O)Nc1nc2ccc(OCC)cc2s1 | 2.8µM* | ? | 4% | 2.2µM* | 11µM* | 22µM*

High-throughput results: PubChem, National Center for Advancing Translational Sciences (NCATS)
